Bioassay records (PubChem)
CYP2C19 act – activators of human cytochrome P450 2C19; 96,000 tested, under 10 active; recombinant CYP2C19, luciferin-H EGE luminescence; stronger effect = higher value; 0 = fully inhibited enzyme, 1 = untreated enzyme; AID 1025; activation factor at 5 µM;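 active = activation factor of at least 2 at 5 µM in the primary screen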;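 also: 0 = wells with 2.5 mM tranylcypromine and 1 = vehicle-only wells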
CYP2C19 inhib – human CYP2C19 inhibition; 96,000 tested, 21% active; P33261; CYP2C19 Supersomes, luciferin-H EGE luminescence, 30 min; inhibition, % at 5 µM;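 active = CYP2C19 inhibition above a set limit at 5 µM in the primary screen, cut at about 50% in these data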;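 also: plate controls were negative control wells for no effect and 2.5 mM tranylcypromine positive control for full effect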
CYP2C9 inh – inhibitors of human CYP2C9. AID 777. CYP2C9 Supersomes, luciferin-H conversion, luminescence. inhibition, % at 5 µM. P11712. 96,000 tested, 20% active;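 active = blocking of liver enzyme CYP2C9 beyond about 50% at 5 µM, limit read from the data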
Target sequence (P11712 whole entry, looked up): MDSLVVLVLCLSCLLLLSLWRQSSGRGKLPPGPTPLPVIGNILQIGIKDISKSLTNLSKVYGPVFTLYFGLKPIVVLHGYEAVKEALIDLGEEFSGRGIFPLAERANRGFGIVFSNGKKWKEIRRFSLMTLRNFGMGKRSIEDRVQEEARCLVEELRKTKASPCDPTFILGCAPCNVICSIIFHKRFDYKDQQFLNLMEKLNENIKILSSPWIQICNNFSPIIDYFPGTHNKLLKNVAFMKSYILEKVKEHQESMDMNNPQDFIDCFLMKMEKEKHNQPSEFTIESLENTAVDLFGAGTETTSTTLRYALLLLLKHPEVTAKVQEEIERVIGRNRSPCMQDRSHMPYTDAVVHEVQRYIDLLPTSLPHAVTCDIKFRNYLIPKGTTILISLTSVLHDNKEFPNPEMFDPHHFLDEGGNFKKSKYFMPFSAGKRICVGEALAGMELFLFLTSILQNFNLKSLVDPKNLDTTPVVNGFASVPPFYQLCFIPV
CYP2C9 activ – increases human cytochrome P450 2C9 activity | 96,000 tested, 1.4% active | P11712 | activation factor at 5 µM | recombinant CYP2C9, luciferin-H conversion, luminescence; stronger effect = higher value; factor 1 = untreated enzyme, 0 = blocked | AID 1024;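 active = activation factor of 2 or more for CYP2C9 at a 5 µM dose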;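 also: 0 = sulfaphenazole-blocked wells and 1 = vehicle-only wells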
* marks the source's active call; other numbers are inactive results. Compounds with a hit are over-represented: about 31% of the library has one in this group of screens.

For COC(=O)c1ccc(NC(=O)NS(=O)(=O)c2ccc(C)cc2)cc1 the results were CYP2C19 act 1.1, CYP2C19 inhib -6, CYP2C9 inh -13 and CYP2C9 activ 1.1.
Screening O=S(=O)(NCCCCCNS(=O)(=O)c1ccc(F)cc1)c1ccc(F)cc1 returned CYP2C19 act 0.5, CYP2C19 inhib 54*, CYP2C9 inh 73* and CYP2C9 activ 0.3.
For O=c1cc(CSc2nnc(COc3ccccc3Cl)o2)nc2sccn12 the results were CYP2C19 act 0.1, CYP2C19 inhib 88*, CYP2C9 inh 53* and CYP2C9 activ 0.5.
For Cc1cc(=O)oc(C)c1C(=O)NCC1COc2ccccc2O1 (stereo unspecified) the results were CYP2C19 act 0.8, CYP2C19 inhib 17, CYP2C9 inh 55* and CYP2C9 activ 0.5.
For Cn1c(CSCc2ccc(Cl)cc2)nnc1SCC(=O)Nc1nc2ccccc2s1 the results were CYP2C19 act 0.9, CYP2C19 inhib 6, CYP2C9 inh 13 and CYP2C9 activ 0.9.
Screening O=C(NCc1ccco1)c1n[nH]c(=O)c2ccccc12 returned CYP2C19 act 1, CYP2C19 inhib 4, CYP2C9 inh 11 and CYP2C9 activ 0.9.
For COc1ccc(C(=O)N2CCC(C(=O)Nc3ccccc3OC)CC2)cc1 the results were CYP2C19 act 0.9, CYP2C19 inhib 13, CYP2C9 inh -20 and CYP2C9 activ 1.2.
Screening CCCN1CCN(CCCNC(=O)Cn2nc(-c3ccccc3)ccc2=O)CC1 returned CYP2C19 act 1, CYP2C19 inhib -3, CYP2C9 inh 2 and CYP2C9 activ 1.
For CN(C)CCNC(=O)Cn1nc(C(F)F)cc1C1CC1 the results were CYP2C19 act 1, CYP2C19 inhib -1, CYP2C9 inh -1 and CYP2C9 activ 1.
Screening Cc1nc2ccc(S(=O)(=O)NCC(=O)NCc3ccc4c(c3)OCO4)cc2s1 returned CYP2C19 act 0.5, CYP2C19 inhib 49, CYP2C9 inh 38 and CYP2C9 activ 0.6.
Cc1oc2nc(SCCCC(=O)NCCO)nc(N)c2c1C was read as CYP2C19 act 1.1, CYP2C19 inhib -8, CYP2C9 inh -4 and CYP2C9 activ 1.
Screening COc1cc(/C=C(/C#N)c2nc3ccccc3[nH]2)ccc1Oc1ncccc1[N+](=O)[O-] returned CYP2C19 act 0.4, CYP2C19 inhib 62*, CYP2C9 inh 66* and CYP2C9 activ 0.3.
O=C(NCc1cccc(C(F)(F)F)c1)C1CC(c2ccccc2[N+](=O)[O-])=NO1 (stereo unspecified) was read as CYP2C19 act 0.6, CYP2C19 inhib 40, CYP2C9 inh -19 and CYP2C9 activ 1.2.
Screening O=C(c1ccco1)N1CCN(C/C=C/c2ccccc2)CC1 returned CYP2C19 act 0.9, CYP2C19 inhib 13, CYP2C9 inh 3 and CYP2C9 activ 1.
Screening COc1ccc(CCC(=O)NC2=NCCS2)cc1OC returned CYP2C19 act 0.4, CYP2C19 inhib 61*, CYP2C9 inh -69 and CYP2C9 activ 1.7.
For Cc1cccc(CN(CC(=O)N/N=C/c2cccs2)S(=O)(=O)c2ccc(Cl)cc2)c1 the results were CYP2C19 act 0.3, CYP2C19 inhib 74*, CYP2C9 inh 70* and CYP2C9 activ 0.3.
Screening Nc1cc(-c2ccc(Br)cc2)nn1S(=O)(=O)c1ccccc1 returned CYP2C19 act 0.9, CYP2C19 inhib 8, CYP2C9 inh 35 and CYP2C9 activ 0.7.
For COc1cc(C2CC(=O)c3cnc(N4CCN(Cc5ccccc5)CC4)nc3C2)cc(OC)c1OC (stereo unspecified) the results were CYP2C19 act 0.2, CYP2C19 inhib 84*, CYP2C9 inh 97* and CYP2C9 activ 0.
`CCc1nc2c(cnn2-c2ccc(F)cc2)c(=O)n1-c1ccc(N2CCC(C)CC2)cc1` gave CYP2C19 act 0.5, CYP2C19 inhib 50*, CYP2C9 inh 12 and CYP2C9 activ 0.9.
O=C(CSc1n[nH]c(-c2ccncc2)n1)Nc1ccccn1 was read as CYP2C19 act 0.5, CYP2C19 inhib 50*, CYP2C9 inh 77* and CYP2C9 activ 0.2.
For Cc1ccc(C(C(=O)NC2CCCC2)N2CCc3ccccc32)cc1 (stereo unspecified) the results were CYP2C19 act 0.9, CYP2C19 inhib 5, CYP2C9 inh 13 and CYP2C9 activ 0.9.
For O=C(CN1C(=O)c2cccc3cccc1c23)NCc1ccc2c(c1)OCO2 the results were CYP2C19 act 0.3, CYP2C19 inhib 68*, CYP2C9 inh -300 and CYP2C9 activ 4*.
CC(=O)Nc1ccc(NC(=O)/C(Cl)=C/c2ccccc2)cc1 was read as CYP2C19 act 0.9, CYP2C19 inhib 10, CYP2C9 inh -3 and CYP2C9 activ 1.
Screening Cc1ccc(NCCNc2ccc(C)cc2)cc1 returned CYP2C19 act 0, CYP2C19 inhib 100*, CYP2C9 inh 12 and CYP2C9 activ 0.9.
For CCOC(=O)c1cn[nH]c1N the results were CYP2C19 act 0.9, CYP2C19 inhib 10, CYP2C9 inh 3 and CYP2C9 activ 1.
For Cc1cc(NC(c2cccnc2)c2ccc3cccnc3c2O)no1 (stereo unspecified) the results were CYP2C19 act 0.7, CYP2C19 inhib 30, CYP2C9 inh 34 and CYP2C9 activ 0.7.
Screening CC1(C)CC(=O)C2=C(C1)N=C1c3ccccc3C(=O)C1C2c1ccc(Cl)cc1 (stereo unspecified) returned CYP2C19 act 0.2, CYP2C19 inhib 81*, CYP2C9 inh 92* and CYP2C9 activ 0.1.
`C=CCn1c(Cc2cccs2)nnc1SCC(=O)c1ccc2ccccc2c1` gave CYP2C19 act 0.4, CYP2C19 inhib 55*, CYP2C9 inh 27 and CYP2C9 activ 0.7.
Screening Cn1ncc2c(=O)n(CC(=O)NC34CC5CC(CC(C5)C3)C4)cnc21 returned CYP2C19 act 1.1, CYP2C19 inhib -6, CYP2C9 inh -21 and CYP2C9 activ 1.2.
`C=CCn1c(Cc2cccs2)nnc1SCC(=O)NCc1ccco1` gave CYP2C19 act 0.7, CYP2C19 inhib 32, CYP2C9 inh 65* and CYP2C9 activ 0.3.
`CC1=Nc2ccccc2N=C(NC(=O)CSc2nnnn2-c2ccccc2)C1c1ccccc1` (stereo unspecified) gave CYP2C19 act 0.2, CYP2C19 inhib 79*, CYP2C9 inh 95* and CYP2C9 activ 0.1.
For COc1ccc(CCNC(=O)C2CCCN(S(=O)(=O)c3cccc4nonc34)C2)cc1OC (stereo unspecified) the results were CYP2C19 act 0.7, CYP2C19 inhib 27, CYP2C9 inh -2 and CYP2C9 activ 1.
Screening COCCn1c(SCC(=O)Nc2ccc(S(N)(=O)=O)cc2)nc2ccccc21 returned CYP2C19 act 1.2, CYP2C19 inhib -22, CYP2C9 inh 68* and CYP2C9 activ 0.3.
`O=C(Nc1ccc(Cl)cc1)N1CCC(c2nc(-c3ccc(F)cc3)no2)CC1` gave CYP2C19 act 0.9, CYP2C19 inhib 6, CYP2C9 inh -5 and CYP2C9 activ 1.1.
CO/N=C(/CNC(=O)c1ccccc1Cl)c1ccc(Cl)cc1 was read as CYP2C19 act 0.1, CYP2C19 inhib 91*, CYP2C9 inh 47 and CYP2C9 activ 0.5.
